Test results as given in PubChem BioAssay AID624048 (National Center for Advancing Translational Sciences (NCATS), 2012).
Inconclusive results are not listed. Calls of active or inactive are those of the source. The call rests on the fitted dose curve; in most records, active means well fitted inhibition curve with a large enough effect; inconclusive means small, poorly fitted or top-dose-only effect; inactive means no such curve, though single readings can be large or run the other way.

What follows are compounds tested against Dual specificity protein kinase CLK2 (Homo sapiens) (UniProt P49760) (assay: Reaction Biology data for inhibitors of CLK2: Probe SAR). Conditions: Reaction Biology CLK2 kinase assay, 10 uM ATP; series mostly up to 10 µM.
Dual specificity protein kinase CLK2 (Homo sapiens), sequence (P49760 whole entry, looked up, canonical isoform): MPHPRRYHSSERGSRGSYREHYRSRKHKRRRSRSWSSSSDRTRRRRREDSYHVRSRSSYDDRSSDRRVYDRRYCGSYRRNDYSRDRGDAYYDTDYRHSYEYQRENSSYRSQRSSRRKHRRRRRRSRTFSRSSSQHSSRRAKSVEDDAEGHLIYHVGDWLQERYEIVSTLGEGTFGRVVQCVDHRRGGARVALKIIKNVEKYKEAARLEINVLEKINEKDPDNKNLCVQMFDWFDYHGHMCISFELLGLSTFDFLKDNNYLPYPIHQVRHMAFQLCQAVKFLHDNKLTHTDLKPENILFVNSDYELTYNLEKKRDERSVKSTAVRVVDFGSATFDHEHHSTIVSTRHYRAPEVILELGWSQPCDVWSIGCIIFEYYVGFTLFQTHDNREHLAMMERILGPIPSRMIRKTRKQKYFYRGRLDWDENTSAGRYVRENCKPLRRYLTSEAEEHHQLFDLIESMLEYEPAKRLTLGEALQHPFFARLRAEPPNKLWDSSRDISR
From the text: Alternative splicing of pre-mRNAs plays a major role in the regulation of eukaryotic gene expression. Alternative splicing is now thought to be one of the primary reasons for the complexity of higher organisms leading to an average of three protein isoforms per gene. Aberrant splicing can lead to a number of diseases and is known to play a role in rare genetic diseases such as progeria syndrome. Hutchinson-Gilford Progeria Syndrome (HGPS) is a pediatric premature aging disease caused by a spontaneous mutation in the lamin A/C (LMNA) gene due to a single point mutation in the lamin A gene effecting 1 in 4 million people. To identify both specific splicing modulators of the lamin A gene as well as general splicing modulators, a cell-based HTS assay was developed using a minigene reporter system (AIDs, 1459 & 1487). […] This AID summarizes the characterization of lead compounds in Clk2. NIH Molecular Libraries Probe Production Centers Network [MLPCN] NIH Chemical Genomics Center [NCGC] MLPCN Grant: MH084827 Assay Submitter (PI): Tom Misteli
Compound IC50s were determined at Reaction Biology (http://www.reactionbiology.com) with ten concentration points starting at 10 uM in the assay using a 3-fold dilution series. The control compound staurosporine was also tested in the 10-dose IC50 mode with the same 3-fold serial dilution, again starting at 10 uM. All kinase reactions were performed using 10 uM ATP in the assay. 100% activity was taken from kinase reactions with DMSO alone (the vehicle used for compound stock solutions).

Row | Compound | Potency
1 | Clc1ccc(CNc2nccc(-c3ccc4cn[nH]c4c3)n2)cc1Cl | 429 nM (active)
2 | Cc1c(-c2ccnc(NCc3cccnc3)n2)sc(=O)n1C | 576 nM (active)
3 | COc1cccc(-c2ccnc(NCc3ccc(Cl)c(Cl)c3)n2)c1 | inactive
4 | Brc1cc(Br)cc(CNc2nccc(-c3ccc4c(c3)OCO4)n2)c1 | 41.4 nM (active)
5 | Clc1cc(Cl)cc(CNc2ncncc2-c2ccc3c(c2)OCO3)c1 | 231 nM (active)
6 | FC(F)(F)c1cccc(Nc2nccc(-c3ccc4c(c3)OCO4)n2)c1 | 52.1 nM (active)
7 | Clc1ccc(Nc2nccc(-c3ccc4c(c3)OCO4)n2)cc1 | inactive
8 | COc1ccc(-c2ccnc(NCc3ccc(Cl)cc3)n2)cc1 | 1090 nM (active)
9 | COc1cccc(-c2ccnc(NCc3ccc(Cl)cc3)n2)c1 | inactive
10 | Clc1ccc(CNc2ncncc2-c2ccc3c(c2)OCO3)cc1Cl | 1560 nM (active)
11 | Clc1ccc(CNc2nccc(-c3ccc4[nH]ncc4c3)n2)cc1Cl | 190 nM (active)
12 | COc1ccc(-c2ccnc(NCc3ccc(Cl)c(Cl)c3)n2)cc1 | 409 nM (active)
13 | c1cncc(CNc2nccc(-c3ccc4[nH]ncc4c3)n2)c1 | 462 nM (active)
14 | Cc1c(-c2ccnc(NCc3ccc(Cl)cc3)n2)sc(=O)n1C | 700 nM (active)
15 | Clc1ccc(CNc2nccc(-c3ccc4c(c3)OCO4)n2)cc1Cl | 20.4 nM (active)
16 | Cc1nc(CNc2ncnc3ccc(-c4ccc5c(c4)OCO5)cc23)cs1 | 187 nM (active)

Row | Compound | Potency
17 | Cc1nc(CN(C)c2ncnc3ccc(-c4ccc5c(c4)OCO5)cc23)cs1 | 44.8 nM (active)
18 | Brc1ccc(CNc2nccc(-c3ccc4c(c3)OCO4)n2)cc1Br | 29.6 nM (active)
19 | c1cncc(CNc2ncncc2-c2ccc3c(c2)OCO3)c1 | inactive
20 | Clc1ccc(CNc2ccnc(-c3ccc4c(c3)OCO4)n2)cc1Cl | inactive
21 | O=[N+]([O-])c1cc(Nc2nccc(-c3ccc4c(c3)OCO4)n2)cc(C(F)(F)F)c1 | 39.8 nM (active)
22 | c1cc(-c2ccc3c(c2)OCO3)nc(Nc2ccc3c(c2)OCO3)n1 | 259 nM (active)
23 | c1nc(NCC2CCCO2)c2cc(-c3ccc4c(c3)OCO4)ccc2n1 (stereo unspecified) | 358 nM (active)
24 | FC(F)(F)c1cc(Br)cc(Nc2nccc(-c3ccc4c(c3)OCO4)n2)c1 | 344 nM (active)
25 | c1cncc(CNc2ccnc(-c3ccc4[nH]ncc4c3)n2)c1 | 665 nM (active)
26 | Clc1ccc(CNc2nccc(-c3ccc4c(c3)OCCO4)n2)cc1Cl | 39.1 nM (active)
27 | c1cncc(CNc2nccc(-c3ccc4c(c3)OCO4)n2)c1 | 59.8 nM (active)
28 | c1cncc(CNc2ccnc(-c3ccc4cn[nH]c4c3)n2)c1 | 1900 nM (active)
29 | Clc1cc(Cl)cc(CNc2nccc(-c3ccc4c(c3)OCO4)n2)c1 | 23.4 nM (active)
30 | COc1ccc(-c2ccnc(NCc3ccc(Cl)c(Cl)c3)n2)cc1OC | inactive
31 | Cc1nc(CN(C)c2ncnc3ccc(-c4ccc5[nH]ncc5c4)cc23)cs1 | 160 nM (active)
